Results as given in article PMC4552634, “A New Set of Chemical Starting Points with Plasmodium falciparum Transmission-Blocking Potential for Antimalarial Drug Discovery” (PLoS ONE, 2015).
Among all 13,000 compounds or so, about 3,200 (25%) showed an effect of 50% or more. Some of the results follow.

Each compound was assayed on P. falciparum stage V gametocytes. Conditions: 48 h, 5 µM; inhibitor.
Design: BacTiter-Glo ATP luminescence viability of purified stage V gametocytes in 384-well plates, per cent inhibition versus DMSO

Compound | % Inhibition [%]
COc1cc(C(=O)NC2CCN(Cc3ccccc3)CC2)ccc1-c1cc2cc(Cl)c(Cl)cc2[nH]1 [TCMDC-141286] | 1.884
COc1ccc2nccc([C@@H](O)CN3CCC(NCc4ccc(OC)c(NC=O)c4)CC3)c2c1 [TCMDC-141568] | 1.46
COc1ccc(NC(=O)Nc2ccc(C)c(-c3ccc(C(=O)Nc4ccncc4)cc3)c2)cc1 [TCMDC-133705] | 11.61
Cc1cc(CN2C(=O)C(c3ccccc3)(c3ccccc3)N=C2N)c(C(F)(F)F)o1 [TCMDC-132305] | 6.087
COc1ccc(-c2cnc3ccc(NCc4ccc(F)cc4)nn23)cc1OC [TCMDC-136675] | 53.19
CCCCCCN1CCN(Cc2cccc(NC(=O)c3cc4ccccc4s3)c2)CC1 [TCMDC-134621] | -21.73
COc1ccc2[nH]c(C(=O)Nc3cccc(-c4ccc(CN(C)C)cc4)c3)cc2c1 [TCMDC-134283] | -4.108
CCOC(=O)c1c(C)n(-c2ccccc2)c2ccc(O)cc12 [TCMDC-125483] | -27.27
COc1cccc2c(N/N=C/c3ccccc3[N+](=O)[O-])cc(C)nc12 [TCMDC-142043] | 74.75
CC1CC(NCCCNc2cc(=O)c3ccccc3[nH]2)c2c1cc(Cl)c(Cl)c2Cl (stereo not shown) [TCMDC-139480] | -50.98
O=C(Cc1ccc(Nc2nccc(Nc3cccc4[nH]ncc34)n2)cc1)Nc1ccc(C(F)(F)F)cc1 [TCMDC-136243] | 0.831
CC(O)c1cccc(-c2ccc(Nc3ccnc4cc(-c5nccs5)ccc34)cc2)c1 (stereo not drawn) [TCMDC-138331] | -54.01
OC1CCCN(Cc2ccc(-c3cccc(-c4nc5ccccc5[nH]4)c3)cc2)C1 (stereo not shown) [TCMDC-133836] | -1.76
COc1ccc(NC(=O)Nc2ccc(Nc3nc(C)cc(N4CCCC4)n3)cc2)cc1 [TCMDC-124958] | 27.34
O=C(Nc1ccc(Cn2ncc(N3CCCNCC3)c(Cl)c2=O)cc1)Nc1ccc(OCc2ccccc2)cc1 [TCMDC-133319] | 26.32
CCCCOc1cc(C)nc2ccc(NC(=O)COCC(=O)Nc3ccc4nc(C)cc(OCCCC)c4c3)cc12 [TCMDC-140149] | -34.05
Cc1noc(C)c1-c1ccc2c(Nc3ccccc3C(C)(C)C)c(C(=O)NCc3cccc4ccccc34)cnc2c1.Cl [TCMDC-136375] | -44.64
Cn1nc(-c2cccc(CN[C@@H]3CCc4ccc(O)cc43)c2)c2cnc(NC3CCCC3)nc21 [TCMDC-135032] | -0.5073
Oc1ccc(CCNc2nc(NCCCOc3cccc(-c4ccccc4)c3)nc(N3CCNCC3)n2)cc1 [TCMDC-134043] | -9.264
CCC(Cc1cnc2nc(N)nc(N)c2n1)c1ccc(C(=O)O)cc1 (stereo not shown) [TCMDC-137331] | 24.52
COc1ccc(NC(=O)/C=C/c2ccc(Cl)c(Cl)c2)cc1N1CCN(C)CC1 [TCMDC-139042] | -34.01
Cn1nc(-c2ccc(CN[C@@H]3CCc4ccc(O)cc43)cc2)c2cnc(NC3CCCC3)nc21 [TCMDC-135029] | -22.32
Cc1cccc2[nH]c(-c3ccc(-c4cccc(CNCc5ccccc5)c4)cc3)nc12 [TCMDC-132707] | -22.49
O=C(/C=C/c1ccc(Cl)c(Cl)c1)NCCCCCN1CCN(C(=O)Nc2ccc(Cl)c(C(F)(F)F)c2)CC1 [TCMDC-135735] | -27.61

Compound | % Inhibition [%]
O=C(NC1CC1)c1ccc(N2CCC(COc3cccc(F)c3)CC2)nc1 [TCMDC-134029] | 11.49
COc1ccc(Cl)cc1-c1nc(C(=O)NCCN2CCCCC2)c(C(C)C)s1 [TCMDC-133715] | 16.92
CN(C)CCNCc1nc(-c2ccc3c(Nc4ccc(Oc5ccccc5)cc4)ccnc3c2)cs1 [TCMDC-138410] | 95.14
CCCNCc1ccc(-c2ccc(CN(Cc3cccs3)C(=O)C3CCN(C)CC3)cc2)nc1 [TCMDC-141526] | 99.19
C=CCOc1ccc(Cc2cnc(N)nc2N)cc1CCC [TCMDC-137639] | -18.38
O=C(NCCN1CCCc2ccccc21)C1CCN(c2nc(-c3ccc(Cl)cc3)no2)CC1 [TCMDC-125165] | 5.616
CN(C)CCCOc1c(C(C)(C)C)cc(-c2cc(C(C)(C)C)c(OCCCN(C)C)c(C(C)(C)C)c2)cc1C(C)(C)C [TCMDC-131822] | 59.94
c1ccc(C23N=C(Nc4nc5ccccc5[nH]4)NC2(c2ccccc2)NC(Nc2nc4ccccc4[nH]2)=N3)cc1 (stereo not shown) [TCMDC-139082] | -85.59
O=C(NCCCN1CCC(N2CCCCC2)CC1)c1ccc2nc(N3CCCCC3)sc2c1 [TCMDC-124404] | 56.64
NC1CCCN(Cc2ccc(-c3cccc(-c4nc5ccc(F)cc5[nH]4)c3)cc2)C1 (stereo not shown) [TCMDC-133840] | 68.96
CN1CCCC1CCNc1ncc2c(-c3ccc(NC(=O)Nc4cc(C(F)(F)F)ccc4F)c(F)c3)nn(C)c2n1 (stereo not drawn) [TCMDC-141610] | 99.17
Cc1ccc2c(-c3ccc([N+](=O)[O-])o3)cc(C)nc2c1 [TCMDC-131568] | 5.138
Cc1cc(NC2CCN(Cc3ccccc3)CC2)nc(NCCCCc2ccccc2)n1 [TCMDC-138304] | 79.92
COc1cc(OC)c(NC(=O)C2c3ccccc3C(=O)N(CC(C)C)C2c2cccs2)cc1Cl (stereo not drawn) [TCMDC-124760] | 55.1
[O-][s+]1c(Cl)c(-c2ccc(Cl)cc2)c2ccc(Cl)cc21 (stereo not shown) [TCMDC-124011] | 120.8
Cc1cccc2[nH]c(C3CCN(CC4CCN(C(=O)/C=C/c5ccc(Cl)c(Cl)c5)CC4)CC3)nc12 [TCMDC-140146] | -0.3523
Fc1ccc2nc(-c3cccc(-c4cccc(CNCCc5ccncc5)c4)c3)[nH]c2c1 [TCMDC-132857] | -45.49
O=C(c1cc(-c2ccccc2O)on1)N1CCN(C(c2ccccc2)c2ccccc2)CC1 [TCMDC-125470] | 18.53
Cc1cc(N[C@@H](Cc2ccccc2)C(=O)NCc2cccs2)nc(NCCc2ccc(F)cc2)n1 [TCMDC-134787] | 66.5
Cc1ccc(F)cc1-c1cc(N2CCCN(C(=O)c3ccc(Br)o3)CC2)ncn1 [TCMDC-125089] | 67.99
Cc1cc(NCCC(=O)Nc2ccccc2)nc(NCC2CCCCC2)n1 [TCMDC-134926] | -30.27
c1ccc2c(C3CCN(CCCCOc4ccc5c(c4)CCN(CC4CC4)CC5)CC3)c[nH]c2c1 [TCMDC-136244] | 103.6
CCCCCCCCc1c(C)[nH]c(C)c(I)c1=O [TCMDC-137430] | 48.86
O=C(NCCNc1nc(NCCNC(=O)Nc2ccccc2)c2ccc(=O)n(-c3c(F)cccc3F)c2n1)Nc1ccccc1 [TCMDC-136645] | 74.46

Compound | % Inhibition [%]
Cn1cccc1C(=O)NCC(CCNc1cc(=O)c2ccccc2[nH]1)NCc1cc(Br)cc(Br)c1 (stereo not drawn) [TCMDC-140218] | -44.96
CC(C)(C)c1cc(C(=O)N2CCN(c3cnccn3)CC2)n(Cc2ccccc2)n1 [TCMDC-133778] | 6.708
N#Cc1cccc(C(=O)Nc2ccc(-c3nc4ccccc4[nH]3)cc2)c1 [TCMDC-124812] | 70.91
COc1cc(Nc2nccc(N3CCC(NC(=O)c4cccc(NC(C)=O)c4)C3)n2)cc(OC)c1OC (stereo not drawn) [TCMDC-133622] | -17.51
O=C(Nc1ccc2nc(-c3ccccc3)[nH]c2c1)c1cc(-c2ccc3c(c2)OCCO3)n[nH]1 [TCMDC-134398] | 9.818
COc1ccc2nc3cc(Cl)ccc3c(NCCCN3CCNCC3)c2c1 [TCMDC-137580] | 104.3
CCOc1ccc(OCC)c(N2CCN(CCCCNC(=O)c3ccc(NC(=O)c4ccc(Cl)cc4)cc3)CC2)c1 [TCMDC-138224] | -9.659
O=C(NCCCCN1CCC(c2ccc(Br)cc2)CC1)c1ccc(NC(=O)c2ccc(Cl)cc2)cc1 [TCMDC-138347] | 1.75
O=C(Nc1ccc(I)cc1)N1CCc2sccc2C1CN1CCCCC1 (stereo not shown) [TCMDC-136648] | -39.22
CC1(C)CNCc2cc(NC(=O)/C=C/c3ccc(Cl)cc3)ccc21 [TCMDC-141909] | 92.59
CCOc1ccc(C(=O)N2CCOC(CCN3CCC4(CCc5ccccc54)CC3)(c3ccc(Cl)c(Cl)c3)C2)cc1 (stereo not shown) [TCMDC-135339] | -28.45
Cn1cnc(CCNC(=O)c2cccc(-c3ccc(-c4nc5cc(F)ccc5[nH]4)cc3)c2)c1 [TCMDC-132492] | 7.487
CC(=O)Nc1ncc(C(=O)Nc2cccc(-c3ccc(-c4nc5ccccc5[nH]4)cc3)c2)s1 [TCMDC-136917] | 7.51
CC(C)(C)c1nn(-c2ccccc2)c2[nH]c(=O)c(CNCc3ccccc3)cc12 [TCMDC-123911] | -3.272
O=C(/C=C/c1ccc(Cl)c(Cl)c1)NCCCCCN1CCCC(CNC(=O)Nc2ccc(C(F)(F)F)cc2)C1 (stereo not shown) [TCMDC-139521] | 91.99
Cc1cc(C)c(-c2n[nH]c3c2C(c2cccc(Cl)c2)N(Cc2ccco2)C3=O)c(O)c1 (stereo not drawn) [TCMDC-125307] | -65.67
CCCCNCc1ccc(-c2nc(CN(CCCn3ccnc3)C(=O)Nc3ccc(CC)cc3)cs2)cc1 [TCMDC-141639] | 61.14
COc1cc(C(=O)NCc2nn(CCN3CCC(N4CCCC4)CC3)cc2-c2ccc(Cl)c(Cl)c2)cc(OC)c1OC [TCMDC-141966] | 24.89
CCCn1c(SCC(=O)Nc2cc(Cl)ccc2Cl)n[nH]c1=O [TCMDC-123548] | -15.86
CC(C)C(NC(=O)Cc1cccc2ccccc12)C(=O)Nc1cccc(C#N)c1 (stereo not shown) [TCMDC-125329] | -6.888
CN1CCCN(Cc2ccc(-c3cccc(NC(=O)c4cccc(C#N)c4)c3)cc2)CC1 [TCMDC-132648] | 64.68
Cc1[nH]c2cc(F)ccc2c1C1=CCN(CCCCC2(C)C(=O)Nc3ccccc32)CC1 (stereo not drawn) [TCMDC-141003] | -43.4
